Assay outcomes as filed in PubChem BioAssay.
Rab9 prom act = activators of Rab9 promoter; Huh7 Rab9 promoter-luciferase reporter, luminescence, 24 h; Potency, µM (doses to about 9.22 µM), for the others: at the highest dose activation, negative = inhibition, hits mostly activators; hit rate 2.8% among 320,000; also: % of control where 0% means no effect; nearly all actives have a fitted effect of over 60% in size
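Cells were plated at 1500 per well in reduced-serum medium with 10% FBS and left 2 h. Compound in DMSO was then added for 24 h at 37 °C. Reporter signal was read by luminescence after 10 min with luciferase detection reagent.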
NPC1 promoter act = NPC1 promoter activation; Huh7 NPC1 promoter luciferase reporter, 24 h; Potency, µM (top dose mostly 9.22 µM), for the others: at the highest dose activation, most hits filed as activators; hit rate 2.4% among 320,000; also: % of control where 0% means no effect; nearly all actives have a fitted effect of over 60% in size
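Stable NPC1-promoter luciferase Huh7 line; cpd (DMSO) 24 h, 37 °C, 5% CO2; Amplite luciferase reagent 10 min RT; luminescence readout. qHTS format.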
FLuc modulator = firefly luciferase modulation, counter-screen for miR-21 project | P08659 | purified FLuc, Km substrates, luminescence inhibition | Potency, µM (series often up to 57.5 µM), inactives show top-dose activity change, negative = inhibition, hits mostly inhibitors | hit rate 6.9% among 360,000;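 also: plate controls were vehicle for no effect and reference inhibitor for full effect; nearly all actives have a fitted effect of over 55% in size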
Target sequence (P08659 whole entry, looked up): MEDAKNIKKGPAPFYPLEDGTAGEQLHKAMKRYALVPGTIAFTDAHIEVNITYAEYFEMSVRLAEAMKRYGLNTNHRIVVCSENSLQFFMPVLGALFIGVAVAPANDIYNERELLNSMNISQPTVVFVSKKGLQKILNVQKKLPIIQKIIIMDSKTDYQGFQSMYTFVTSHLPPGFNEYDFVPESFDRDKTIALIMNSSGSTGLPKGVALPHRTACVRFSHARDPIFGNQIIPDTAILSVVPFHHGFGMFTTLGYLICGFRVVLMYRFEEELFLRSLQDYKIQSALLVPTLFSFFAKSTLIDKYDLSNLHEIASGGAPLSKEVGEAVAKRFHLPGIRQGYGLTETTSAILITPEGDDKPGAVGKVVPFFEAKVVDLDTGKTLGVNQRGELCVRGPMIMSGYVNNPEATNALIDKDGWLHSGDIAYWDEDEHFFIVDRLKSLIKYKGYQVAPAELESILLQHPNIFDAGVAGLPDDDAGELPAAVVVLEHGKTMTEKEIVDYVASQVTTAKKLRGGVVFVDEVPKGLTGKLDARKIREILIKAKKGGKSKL
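Biochemical qHTS of compounds, final roughly 60 µM downward over six points, against 10 nM purified firefly luciferase using Km concentrations of substrates (10 uM D-luciferin, 10 uM ATP) in Tris acetate pH 7.5 buffer; luminescence output.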
SMN2 splice enh = enhancers of SMN2 splice variant expression; HEK293 SMN2-luciferase splicing reporter, luminescence, 30-36 h; Potency, µM (series often up to 46.1 µM), without a hit: top-dose activity change, positive = activation, most hits filed as activators; hit rate 2.8% among 210,000; also: % of control where 0% means no effect; nearly all actives have a fitted effect of over 55% in size
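HEK293 cells carry an SMN2 […]–luciferase reporter in which exon 7 inclusion puts luciferase in frame. Cells were plated 10-12 h before compound addition, then incubated 30-36 h at 37C. ONE-Glo luminescence was read; sodium butyrate at 4.5 mM final served as control.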
Luc counter = counter-screen: inhibitors of Kinase-Glo firefly luciferase; Potency, µM (titrated, usually from 38.3 µM), for the others: at the top dose activity change, negative = inhibition, hits mostly inhibitors; hit rate 0.28% among 200,000; AID 1379; Kinase-Glo luciferase, ATP luminescence, 8 min; Q27757; also: % is scaled to controls: 0 for no effect and ±100 for the full control effect; nearly all actives have a fitted effect of over 60% in size
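Substrate mix (final 50 mM imidazole pH 7.2, 50 mM KCl, 7 mM MgCl2, 10 uM ATP, 0.01% Tween 20, 0.05% BSA) plus pin-tool compound, then Kinase-Glo detection mix; 8 min ambient, luminescence read.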
ELG1 genotoxic = induces genotoxicity in HEK293T cells with luciferase-tagged ELG1. Potency, µM (series often up to 46 µM), inactives show at the highest dose activity change, positive = activation, actives largely listed as activators. hit rate 1.3% among 330,000. HEK293T ELG1-luciferase reporter, luminescence, 16 h; also: % of control where 0% means no effect; nearly all actives have a fitted effect of over 60% in size
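Genotoxic stress is detected as increased luminescence from luciferase-tagged ELG1 in HEK293T cells, measured with ONE-Glo after a 16 hr treatment at 37 °C.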
The depositor's hits bear a star; ? = inconclusive; . = no result given; [ ] = dose if it differs, or a comment. Most compounds without a hit are left out; they make up all but 7.5% or so of the library. Calls follow the shape of the dose curve; as a rule, active = well fitted curve in the direction sought with a large enough effect; inconclusive = small, poorly fitted or top-dose-only effect, or another doubt; inactive = no such curve, though single readings can be large; an effect the other way counts as inactive or inconclusive. Potency is read from the fitted curve at half-maximal effect.

SMILES	Rab9 prom act	NPC1 promoter act	FLuc modulator	SMN2 splice enh	Luc counter	ELG1 genotoxic
COc1ccccc1NC(=O)Nc1nnc(C(C)C)s1	?	?	17µM*	22µM*	0%	?
CC(C)(C)c1ccc(C(=O)NNC(=S)NCC2CCCO2)cc1 (stereo not given)	0%	-1%	-12%	-28%	3%	0%
O=C(NC1CC1)c1sc2cc(Cl)ccc2c1Cl	?	?	6.7µM*	.	.	?
O=C(O)COc1ccc(/C=C/c2nc(-c3ccccc3O)n[nH]2)cc1	-2%	-5%	11µM*	.	.	-6%
Cc1cccc(NC(=O)c2ccc(C(=O)Nc3cccc(C)c3)nc2)c1	12%	11%	-12%	-31%	-3%	-2%
O=C1OC(c2ccc(F)cc2)=C/C1=C\c1ccc([N+](=O)[O-])o1	-7%	-12%	-19%	-10%	-4%	7%
O=C(CCCCn1c(=O)c2ccccc2n(Cc2ccc(F)cc2Cl)c1=O)NCCc1ccc(Cl)cc1	.	.	8%	-3%	.	.
c1cncc(CN=C2Nc3ccccc3CS2)c1	1%	6%	-2%	7%	-7%	-1%
O=C(O)C(Cl)(c1ccccc1)c1ccccc1	.	.	.	-3%[9.22 µM]	-2%[7.66 µM]	.
CC(/C=C/c1ccc(N(C)C)cc1)=N/N=C1/NC(=O)CC(C(=O)Nc2ccc(Cl)cc2)S1 (stereo not given)	-2%	8%	7.6µM*	?	1%	5%
CCOC(=O)c1ccccc1NC(=O)N1CCN2CCCCC2C1 (stereo not given)	.	.	-4%	.	.	.
CCOc1ccc(C2C(=O)N(C3CCCCCC3)CC(=O)N2CCc2ccccc2)cc1OC (stereo not given)	.	.	-1%	.	.	.
COc1ccc(Cn2c(/C=C/c3ccccc3)nc3ccccc32)cc1	1.3µM*	2.5µM*	0.85µM*	?	?	?
COc1cc(OC)cc(OC(=O)c2ccc3c(=O)n4c(nc3c2)CCC4)c1	0%	3%	15µM*	.	.	4%
CN(Cc1cn(-c2ccccc2)nc1-c1cc2ccccc2o1)C(=O)CCC(=O)O	27%	17%	3µM*	5%	4%	?
CCc1ccc(Nc2nnc(SCC(=O)NC(=O)c3cccn3C)s2)cc1	-6%	1%	?	11%	-2%	?
Cc1nc(NC(=O)c2cc3ccccc3o2)sc1C	?	-4%	1.1µM*	.	.	0.65µM*
O=C(CSc1nnc(NCc2ccccc2)s1)NC1CCS(=O)(=O)C1 (stereo not given)	-13%	0%	17µM*	.	.	0%
O=C(Nc1nc(-c2cccs2)c(-c2ccccc2)s1)c1ccco1	5%	-8%	-3%	-9%	-3%	4%
O=C(NCc1ccccc1)c1cc(-c2ccncc2)nc2ccccc12	5%	0%	-18%	.	.	-8%
O=C(Nc1ccccc1)Nc1ccccn1	?	?	12µM*	14µM*	-3%	?
CCc1ccc(C(=O)COC(=O)CNC(=O)Cc2ccccc2)cc1	1%	3%	17µM*	.	.	3%
O=C(Nc1sc2c(c1C(=O)O)CCCC2)c1cccs1	3%	18%	17µM*	?	-2%	-8%
Cc1ccc(C(=O)NC2(O)C(=O)c3ccccc3C2=O)cc1C	-2%	-3%	2.4µM*	.	.	-2%
CCOCCCn1c(=N)c(C(=O)NC2CCCCC2)cc2c(=O)n3ccccc3nc21	.	.	-9%	-14%	.	.
SMILES	Rab9 prom act	NPC1 promoter act	FLuc modulator	SMN2 splice enh	Luc counter	ELG1 genotoxic
Cc1ccc(C)c(NC(=O)CN(C)C(=O)c2cc(C3CC3)nn2-c2ccccc2)c1	.	.	.	.	.	-6%
COc1ccc(-c2nc(C)c(CCNC(=O)c3ccco3)s2)cc1	.	.	27µM*	.	.	.
O=C(NN1C(=O)c2ccccc2C1=O)c1ccncc1	-4%	-4%	-2%	7%	2%	1%
CCc1nc2ccccc2c(C(=O)Nc2ccc(C)cc2)c1C	1%	1%	6%	.	.	4%
CCc1ccc(NC(=O)CC2C(=O)N(c3cccc(OC)c3)C(=O)N2Cc2ccc(F)cc2)cc1 (stereo not given)	.	.	-2%	.	.	.
Cc1c(C(=O)Nc2ccc(Oc3ccccc3)cc2)sc2nc3n(c(=O)c12)CCC3	0%	3%	?	-38%	-4%	-4%
Cc1ccc(NC(=O)Nc2ccc(Cl)cn2)cc1	4µM*	13%	?	11µM*	-1%	?
O=C(Nc1ccc(Cl)cc1)Nc1ccccn1	2.2µM*	2.8µM*	5.4µM*	.	.	?
Cn1c(/C=C/c2ccccc2)nc2ccccc2c1=O	?	?	?	.	.	5%
Cc1c(CC(=O)O)c(=O)oc2cc(OCc3ccc(Br)cc3)ccc12	15%	3%	11µM*	.	.	13%
COc1cccc(NC(=O)C2CCCN(c3ncnc4onc(-c5ccc(F)cc5)c34)C2)c1 (stereo not given)	.	.	-1%	.	.	.
C/C=C/c1ccc(OC(C)=O)c(OC)c1	1%	-1%	-3%	-29%	-3%	1%
CC(=O)c1cnc2cc(-c3ccc(Cl)cc3)nn2c1C	3.5µM*	4.5µM*	2.7µM*	.	-2%	?
Cc1cccc(OCC(=O)O/N=C(\N)c2ccccn2)c1	14%	27%	17µM*	?	-4%	?
COc1ccc(/C=C2/C(=N)N3C(=NC2=O)Sc2cc(S(C)(=O)=O)ccc23)cc1OC	23%	20%	?	.	.	9%
O=C(NC12CC3CC(CC(C3)C1)C2)N1CCN(C(=O)c2ccco2)CC1	0%	0%	-4%	4%	1%	?
CC(=O)N=C1SC2CS(=O)(=O)CC2N1c1ccc(-c2nc3ccc(C)cc3s2)cc1 (stereo not given)	0.89µM*	2.8µM*	9.5µM*	18µM*	3%	?
Cc1ccc(-c2cc(C(=O)NCc3cccnc3)no2)cc1	?	?	11µM*	22%	4%	13µM*
O=C(Nc1cccnc1)Nc1cc(Cl)cc(Cl)c1	-6%	-9%	?	.	0%	-5%
O=C1c2cccc3cccc(c23)C(=O)N1CC1CCN(CC(O)COc2ccc3ccccc3c2)CC1 (stereo not given)	0%	?	12µM*	10%	-2%	8%
COc1ccc(/C=N/Nc2nc(C)cc(-c3ccccc3)n2)cc1OC	1%	-2%	13µM*	.	.	-13%
c1ccc(OCCSc2nnc3sc4ccccc4n23)cc1	0.32µM*	0.35µM*	0.43µM*	28%	-5%	?
Cc1nn(CCCC(=O)NCc2ccc(F)cc2)c(=O)c2c1sc1ccccc12	.	.	-21%	.	.	.
COC(=O)[C@@]1(Cc2ccc(OC)cc2)[C@H]2c3cc(C(=O)N(C)C)n(Cc4cccc5ccccc45)c3C[C@H]2CN1C(=O)c1ccccc1	.	.	.	-12%	-2%	.
CCN(CC)CCCNC(=O)c1cn(C)c2ccc(S(=O)(=O)N3CCOCC3)cc2c1=O	.	.	-1%	1%	.	.
O=C(Nc1cc2c(cc1C(=O)c1ccccc1Cl)OCCO2)c1ccccc1	.	.	-14%	-15%	.	.
CC(C)c1ccc(Nc2nnc(SC3CCOC3=O)s2)cc1 (stereo not given)	0%	0%	7.6µM*	5%	-1%	-1%
CCOC(=O)c1cn[nH]c1NC(=S)Nc1ccc(Cl)cc1	0.32µM*	0.32µM*	0.38µM*	.	.	?
